# Hits are enriched below; roughly 11% of the tested compounds scored in any of these assays.
# JMJD2A Tudor: qHTS Assay for Inhibitors of JMJD2A-Tudor Domain | 390,000 compounds, 4.4% hits | AID 504339, 2011 | Potency, µM (titrated, usually from 114 µM), for the others: at the highest dose activity change, negative = inhibition, actives largely listed as inhibitors | AlphaScreen JMJD2A-Tudor / H3K4me3 peptide binding; also: % is scaled to controls: 0 for no effect and ±100 for the full control effect; nearly all actives have a fitted effect of over 50% in size
# BAZ2B inh: qHTS Assay for Inhibitors of BAZ2B; 360,000 compounds, 4.4% hits; Potency, µM (highest dose often 114 µM), inactives show at the highest dose activity change, negative = inhibition, most hits filed as inhibitors; AID 504333, 2011; AlphaScreen BAZ2B-H3K14Ac peptide displacement; Bromodomain adjacent to zinc finger domain protein 2B (Homo sapiens), Q9UIF8; also: % is scaled to controls: 0 for no effect and ±100 for the full control effect; nearly all actives have a fitted effect of over 60% in size
#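 AlphaScreen luminescence quantifies BAZ2B engagement of H3K14Ac peptide; the protein and biotinylated peptide are both at 50 nM final, buffer PBS pH 7.4 with 0.01% Tween-20, all steps at room temperature.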
# L3MBTL1 block: qHTS Assay for the Inhibitors of L3MBTL1; AlphaScreen L3MBTL1–H3K9me1 peptide binding; Lethal(3)malignant brain tumor-like protein 1 (Homo sapiens), Q9Y468; 230,000 compounds, 0.66% hits; Potency, µM (top dose mostly 57.1 µM), without a hit: top-dose activity, negative = inhibition, actives largely listed as inhibitors; AID 485360, 2010; also: % is scaled to controls: 0 for no effect and ±100 for the full control effect; nearly all actives have a fitted effect of over 60% in size
#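 L3MBTL1 50 nM + b-AHA-H3(1-15)K9me1 75 nM, 30 min RT; compound added, 30 min RT; streptavidin donor/Ni-chelate acceptor beads 10 ug/mL each final, 30 min RT dark; AlphaScreen read.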
# G9a block: qHTS Assay for Inhibitors of Histone Lysine Methyltransferase G9a; Potency, µM (doses to about 102 µM), for inactives: at the top dose activity, negative = inhibition, hits mostly inhibitors; G9a H3K9 monomethylation, AlphaScreen, 2 h; 350,000 compounds, 8.8% hits; AID 504332, 2011; Histone-lysine N-methyltransferase EHMT2 (Homo sapiens), Q96KQ7; also: % is scaled to controls: 0 for no effect and ±100 for the full control effect; nearly all actives have a fitted effect of over 75% in size
# Target sequence (Q96KQ7 913-1193 limits assumed): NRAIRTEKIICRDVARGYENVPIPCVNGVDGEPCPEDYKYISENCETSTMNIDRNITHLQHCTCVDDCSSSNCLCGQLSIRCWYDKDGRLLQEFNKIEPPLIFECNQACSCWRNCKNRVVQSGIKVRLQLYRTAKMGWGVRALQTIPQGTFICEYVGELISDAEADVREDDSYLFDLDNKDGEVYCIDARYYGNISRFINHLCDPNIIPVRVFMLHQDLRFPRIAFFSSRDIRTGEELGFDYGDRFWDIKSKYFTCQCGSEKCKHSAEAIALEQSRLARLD
#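 AlphaScreen detection with an anti-monomethyl H3K9 antibody quantified product after a 2 h room-temperature reaction containing 500 nM biotinylated H3K9 peptide, 20 µM SAM and 20 nM enzyme, which had been preincubated 15 min with compound.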
# HP1b chromo inh: HTS for Inhibitors of HP1-beta Chromodomain Interactions with Methylated Histone Tails. Chromobox protein homolog 1 (Homo sapiens), P83916. AlphaScreen HP1-beta / biotin-H3K9me3 peptide binding. Potency, µM (titrated, usually from 114 µM), for the others: at the top dose activity change, negative = inhibition, hits mostly inhibitors. 390,000 compounds, 0.56% hits. AID 540317, 2011; also: nearly all actives have a fitted effect of over 70% in size
# Target sequence (P83916 whole entry, looked up): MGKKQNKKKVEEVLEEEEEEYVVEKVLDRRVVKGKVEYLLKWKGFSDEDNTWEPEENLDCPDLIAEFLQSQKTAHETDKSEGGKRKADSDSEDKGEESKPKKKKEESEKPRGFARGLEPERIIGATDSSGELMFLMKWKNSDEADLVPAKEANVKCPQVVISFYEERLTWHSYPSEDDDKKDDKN
#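 Compound inhibition of the preformed complex between 50 nM HP1-beta and 50 nM biotinylated H3K9me3 peptide was read by AlphaScreen. Buffer was PBS pH 7.4 with 0.01% Tween-20. Incubations ran 30 min at room temperature, with 10 ug/mL donor/acceptor beads.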
# Numbers without * were called inactive; ? = inconclusive; · = not tested or not shown; [ ] = dose if it differs, or a comment. Calls follow the shape of the dose curve; as a rule, active = well fitted inhibition curve with a large enough effect; inconclusive = small, poorly fitted or top-dose-only effect; inactive = no such curve, though single readings can be large or run the other way. Potency is read from the fitted curve at half-maximal effect.
SMILES,JMJD2A Tudor,BAZ2B inh,L3MBTL1 block,G9a block,HP1b chromo inh
CCOC(=O)CNC(=O)CSc1nc2sc(C)c(C)c2c(=O)n1C,-25.2%,-26.5%,-5.1%,44.7µM*,6.1%
CC(C)OCCCNC(=O)C(=O)Nc1c2c(nn1-c1ccccc1)CS(=O)(=O)C2,-17.2%,-28.6%,·,?,34.3%
COc1ccc(N2CCN(S(=O)(=O)c3ccc(OC)c(-c4noc(C)n4)c3)CC2)cc1,-5.5%,-5.3%,·,-23.5%[59 µM],23.6%
COc1ccc(C(=O)/C(C#N)=N/Nc2cccc([N+](=O)[O-])c2)cc1,?,39.8µM*,-27.5%,?,?
NC(=S)N=Nc1c(O)cc(O)c2[nH]c(=O)ccc12,50.1µM*,·,·,·,17.8µM*
S=c1[nH]c2cc3c(cc2[nH]1)OCCO3,-31.8%,-13.4%,0.0%,3.55µM*,2.6%
Cc1ccc(CNC(=O)CCCCCn2c(=O)c3sccc3n(CC(=O)Nc3ccc(C)c(F)c3)c2=O)cc1,-0.7%,27.3%,·,20.8%[59 µM],65.2%
COc1ccc(NC(=O)CSc2sc3c(O)cc(=O)[nH]c3c2C#N)c(OC)c1,?,79.4µM*,·,79.4µM*,?
Cc1nc(Nc2c(Cl)cccc2Cl)sc1C(=O)Nc1ccccc1,-8.1%,?,3.1%,50.1µM*,25.5%
CC(=O)/C(=N\Nc1ccc(C)cc1)Sc1nncn1C,?,-5.0%,1.6%,8.91µM*,14.3%[57 µM]
COC(=O)C1=C(C)N(Cc2ccco2)C(=O)/C1=C\c1ccc([N+](=O)[O-])cc1,?,?,-2.6%,17.8µM*,-8.8%
COc1ccc(NC(=O)/C(C#N)=C/c2ccc(OCCN3CCOCC3)c(OC)c2)c(OC)c1,-10.7%,-7.0%,·,?,30.1%
CCNC(=S)N(CCc1c(C)[nH]c2ccc(Cl)cc12)Cc1ccco1,-30.3%,·,·,?,-9.6%
COc1ccc(CN2CCN(Cc3ccccc3F)CC2)c(OC)c1,1.26µM*,20µM*,·,50.1µM*,?
CC1CCCC(C)N1/N=C/c1cccc([N+](=O)[O-])c1 (stereo unspecified),?,10.5%[0.457 µM],-29.0%,-16.7%[59 µM],-32.6%
S=C(NCc1ccco1)Nc1ccc(Cl)cn1,-32.6%,?,·,8.91µM*,10.0%
COc1ccc(-c2csc(N3CCN(c4cc5c(cc4Cl)nc(-c4ccncc4)n5CCOCCO)CC3)n2)cc1,-23.2%,50.1µM*,-7.2%,28.2µM*,20.5%
O=[N+]([O-])c1ccccc1N/N=C1\CC2CC=CC12 (stereo unspecified),39.8µM*,12.6µM*,?,11.2µM*,17.8µM*
O=C(NCC(c1cccs1)S(=O)(=O)c1cccs1)c1c(F)cccc1F (stereo unspecified),-5.8%,3.0%,·,-0.7%[59 µM],23.9%[57 µM]
COc1ccc(CN2CCN(Cc3ccc(C)cc3)CC2)c(OC)c1,3.16µM*,22.4µM*,·,50.1µM*,?
COc1cc(CNC2CCCCC2OC)cc(OC)c1OC (stereo unspecified),?,?,3.3%,11.2µM*,?
Cc1cc(Cl)c(OCCCNC2CCCC2)c(Br)c1,22.4µM*,?,1.2%,10µM*,-36.8%
C#CCOCCOCCOCCNc1nc(N2CCN(C(=O)CCCCCCCCCCNC(=O)[C@H](CO)n3cc(CCCSC)nn3)CC2)nc(N2CCN(C(=O)CCCCCCCCCCNC(=O)[C@H](CCCCN)n3cc(C[C@@H](C)CC)nn3)CC2)n1,·,?,-11.8%,-46.4%[12.7 µM],·
Cc1ccc(Nc2ncc3c(n2)CC(c2ccco2)CC3=O)c(C)c1 (stereo unspecified),-25.9%,0.3%,-5.8%,50.1µM*,4.0%
Oc1cc(CNC2CCCCC2)c(O)cc1CNC1CCCCC1,22.4µM*,·,·,·,14.1µM*
O=C(NC(=S)N1CCCCCC1)c1ccccc1Cl,-14.3%,0.6%,·,52.5%[59 µM],9.6%
COc1cc(-c2noc(-c3ccc(NCC4CCCO4)c([N+](=O)[O-])c3)n2)cc(OC)c1OC (stereo unspecified),-20.2%,-12.4%,·,6.1%[59 µM],35.0%
CC1=Nc2ccc(C)cc2/C1=C/c1c(N)n2c(S(=O)(=O)C(C)C)nsc2nc1=O,-31.0%,-35.5%,-20.4%,50.1µM*,14.9%
O=C(CCCn1c(=O)[nH]c2cc(Cl)ccc2c1=O)NCC1CCCO1 (stereo unspecified),-7.5%,5.0%,28.1%,20.5%[59 µM],8.3%

# Source: PubChem (National Center for Advancing Translational Sciences (NCATS))
